{"source": "PubChem BioAssay AID743261", "about": "(The Scripps Research Institute Molecular Screening Center, 2014)", "note": "About 35 (1%) of roughly 3,300 compounds were called active. The list is a sample of the results. Unmarked numbers belong to inactive results. No stated cut-off is given here; in the data, active means inhibition above about 11%; inactive means the rest.", "data": [{"target": "1-phosphatidylinositol 4,5-bisphosphate phosphodiesterase beta-3 (Homo sapiens) (UniProt Q01970)", "sequence (Q01970 whole entry, looked up)": "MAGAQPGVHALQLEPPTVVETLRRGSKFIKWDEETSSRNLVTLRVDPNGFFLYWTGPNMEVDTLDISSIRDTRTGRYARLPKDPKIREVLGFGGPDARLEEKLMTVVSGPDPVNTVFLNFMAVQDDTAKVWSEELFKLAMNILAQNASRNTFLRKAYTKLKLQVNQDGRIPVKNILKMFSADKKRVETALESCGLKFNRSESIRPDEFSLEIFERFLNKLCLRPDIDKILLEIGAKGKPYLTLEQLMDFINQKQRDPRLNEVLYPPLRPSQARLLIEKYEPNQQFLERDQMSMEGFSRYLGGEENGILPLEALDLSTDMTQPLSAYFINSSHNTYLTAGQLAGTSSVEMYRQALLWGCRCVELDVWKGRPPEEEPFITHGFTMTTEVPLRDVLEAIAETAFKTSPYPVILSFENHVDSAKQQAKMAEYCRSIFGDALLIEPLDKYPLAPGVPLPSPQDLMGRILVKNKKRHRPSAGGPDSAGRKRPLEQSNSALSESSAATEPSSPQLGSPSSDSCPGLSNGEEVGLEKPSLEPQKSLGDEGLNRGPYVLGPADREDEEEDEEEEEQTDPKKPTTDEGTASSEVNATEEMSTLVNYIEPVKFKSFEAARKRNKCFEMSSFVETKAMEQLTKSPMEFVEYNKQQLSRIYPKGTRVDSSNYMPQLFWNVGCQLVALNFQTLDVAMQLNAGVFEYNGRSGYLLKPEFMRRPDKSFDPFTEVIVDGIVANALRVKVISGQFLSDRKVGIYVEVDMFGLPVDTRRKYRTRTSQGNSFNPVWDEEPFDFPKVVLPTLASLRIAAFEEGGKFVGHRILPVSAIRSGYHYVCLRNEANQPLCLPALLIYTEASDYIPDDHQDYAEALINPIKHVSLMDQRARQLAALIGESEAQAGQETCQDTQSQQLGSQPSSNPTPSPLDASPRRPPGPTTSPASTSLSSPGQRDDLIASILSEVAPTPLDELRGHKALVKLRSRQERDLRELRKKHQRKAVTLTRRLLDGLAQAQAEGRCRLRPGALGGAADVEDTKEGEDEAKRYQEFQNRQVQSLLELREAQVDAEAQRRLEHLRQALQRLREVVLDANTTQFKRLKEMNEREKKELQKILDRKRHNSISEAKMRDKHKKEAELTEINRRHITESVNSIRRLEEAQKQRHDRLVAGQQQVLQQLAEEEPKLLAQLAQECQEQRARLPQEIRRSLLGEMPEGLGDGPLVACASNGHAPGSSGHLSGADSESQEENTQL", "experiment": "PLC-beta3 inhibitor confirmation, biochemical, fluorescence, purified enzyme (AID 743261)", "settings": "purified PLC-beta3, fluorogenic substrate fluorescence; at 12.3 µM; stronger effect = higher value", "values": [{"compound": "CCn1c(SCC(C)=O)nc2sc3c(c2c1=O)CCCC3", "inhibition": "-2%"}, {"compound": "COc1cc(NC(=O)COC(=O)c2ccc([N+](=O)[O-])s2)cc(OC)c1OC", "inhibition": "2.2%"}, {"compound": "COc1ccc([N+](=O)[O-])cc1N(CC(O)Cn1nnc2ccccc21)S(=O)(=O)c1ccc(C)cc1", "note": "(stereo not drawn)", "inhibition": "3.85%"}, {"compound": "Cc1nc2ccc(NC(=O)c3cccc(S(=O)(=O)N4CCOCC4)c3)cc2s1", "inhibition": "-9.8%"}, {"compound": "CN(C)S(=O)(=O)c1cccc(NC(=O)COC(=O)C2(c3ccccc3F)CCCC2)c1", "inhibition": "0.6%"}, {"compound": "N#Cc1c(NC(=O)C2CCCO2)sc2c1CCCCC2", "note": "(stereo not drawn)", "inhibition": "-7.76%"}, {"compound": "O=C(Nc1cccc([N+](=O)[O-])c1)Nn1cnnc1", "inhibition": "0.35%"}, {"compound": "Cc1ccc(-n2ncc3c2CC(C)(C)CC3NC(=O)CCc2cnn(C)c2)cc1", "note": "(stereo not drawn)", "inhibition": "0.66%"}, {"compound": "CCc1c(Nc2ccccc2C)nc(N)[nH]c1=O", "inhibition": "1.95%"}, {"compound": "C=CCOc1ccc(Cl)cc1CNCCCN1CCOCC1", "inhibition": "1.5%"}, {"compound": "C=CCn1c(SCn2nnc3ccccc3c2=O)nnc1-c1ccc(Cl)cc1", "inhibition": "-0.45%"}, {"compound": "Cc1ccc(-c2cn(S(=O)(=O)c3cccc([N+](=O)[O-])c3)nc2N)cc1", "inhibition": "-2.7%"}, {"compound": "COc1ccc(NC(=O)c2ccc(OC)cc2)cc1", "inhibition": "-4.41%"}, {"compound": "C=CC1=C(C(=O)O)N2C(=O)[C@@H](NC(=O)/C(=N\\OCC(=O)O)c3csc(N)n3)[C@H]2SC1", "inhibition": "20.5% (active)"}, {"compound": "Cc1cc(NC(=O)COn2nnc3ccccc32)no1", "inhibition": "-9.92%"}, {"compound": "COc1ccc(/C(C)=N/N2CCOCC2)c(O)c1", "inhibition": "-14.9%"}, {"compound": "Cc1ccc(NC(=S)N(Cc2ccco2)C(C)c2cccs2)cc1", "note": "(stereo not drawn)", "inhibition": "-0.01%"}, {"compound": "OC(CNCC1CCCO1)Cn1c2ccc(Br)cc2c2cc(Br)ccc21", "note": "(stereo not drawn)", "inhibition": "-1.89%"}, {"compound": "NC1=CC(=O)C(=O)c2cccnc21", "inhibition": "-2.06%"}, {"compound": "CCCCn1c(SCC(=O)N2CCCC2=O)nc2cc(S(N)(=O)=O)ccc21", "inhibition": "0.23%"}, {"compound": "COc1ccccc1C(=O)N1C(CC(=O)Nc2ccccc2C)C(=O)NC2CCCCC21", "note": "(stereo not drawn)", "inhibition": "-8.41%"}, {"compound": "Cc1ccc(Cn2ccc(NC(=O)C3C4CCC(C4)C3C(=O)O)n2)cc1", "note": "(stereo not drawn)", "inhibition": "-9.86%"}, {"compound": "Cc1cc2nc(SCCN3CCOCC3)[nH]c2cc1C", "inhibition": "0.27%"}, {"compound": "O=C(NCc1ccc(F)cc1F)[C@@H]1CCCN1C(=O)[C@@H]1CCCN1C(=O)c1cccc(Cl)c1", "inhibition": "-0.65%"}, {"compound": "CS(=O)(=O)N(Cc1ccc(Cl)cc1)c1ccc(C(=O)NCCSCc2ccco2)cc1", "inhibition": "1.86%"}, {"compound": "O=C(c1ccc2c(c1)OCO2)N1CCNc2ccccc2C1", "inhibition": "-2.69%"}, {"compound": "COC(=O)CN1C(=O)C(O)=C(C(C)=O)C1c1ccc([N+](=O)[O-])cc1", "note": "(stereo not drawn)", "inhibition": "2.66%"}, {"compound": "O=C(C1CCCO1)N1CCN(C(=S)Nc2cccc(Cl)c2)CC1", "note": "(stereo not drawn)", "inhibition": "-2.93%"}, {"compound": "C[C@]12c3[nH]c4ccc(Cl)cc4c3CCN1C(=O)[C@@H](CC(=O)NCCCn1ccnc1)C[C@@H]2C(=O)N1CCOCC1", "inhibition": "-2.45%"}, {"compound": "Cc1ccc(C23CC4CC(CC(C(=O)NCC(=O)O)(C4)C2)C3)cc1", "inhibition": "4.19%"}, {"compound": "O=C(CSc1ncn[nH]1)N/N=C/c1ccc(F)cc1", "inhibition": "1.52%"}, {"compound": "CCN(CC)Cc1csc2ccc(Br)cc12", "inhibition": "0.36%"}, {"compound": "C=CCSC(CC)(CC)C(N)=O", "inhibition": "3.18%"}, {"compound": "NC1=NN(c2cccc(C(=O)O)c2)C(=O)C1", "inhibition": "0.11%"}, {"compound": "O=C1NC2(CCCCC2)N=C1c1ccccc1", "inhibition": "-4.41%"}, {"compound": "Cc1ccc(C(=O)N2CCN(C(=O)N3CCOCC3)CC2)cc1", "inhibition": "-1.36%"}, {"compound": "CC(C)C(NC(=O)C1CCC(C(C)(C)C)CC1)C(=O)NCCCN1CCCCC1", "note": "(stereo not drawn)", "inhibition": "0.28%"}, {"compound": "CN(C)/C=C(/C(=O)c1ccc(Cl)cc1)S(=O)(=O)c1ccccc1", "inhibition": "-1.45%"}, {"compound": "O=S(=O)(Nc1ccc(Oc2ncccn2)c(Cl)c1)c1ccc(F)cc1", "inhibition": "-3.4%"}, {"compound": "CCOC(=O)N1CCC(c2cc(=O)n(-c3ccccc3)[nH]2)CC1", "inhibition": "2.09%"}, {"compound": "CCC1CCCCN1C(=O)CSc1nc(C)cc(C)n1", "note": "(stereo not drawn)", "inhibition": "-1.69%"}, {"compound": "Cc1c(C#N)c2ncn(CC#N)c(=O)c2n1-c1ccccc1", "inhibition": "-2.4%"}, {"compound": "Cc1nc2ccccc2nc1CC(O)(c1ccccc1)c1ccccc1", "inhibition": "1.99%"}, {"compound": "Cc1cc(C)c(NC(=O)CN2CCOCCOCCOCCOCC2)c(C)c1", "inhibition": "0.38%"}, {"compound": "C[C@H](C(=O)N(C)c1ccccc1)[C@@H](O)c1ccc2ccccc2c1", "inhibition": "-3.71%"}, {"compound": "COC(=O)N(C)C[C@@H]1OCc2cnnn2CCCC(=O)N([C@@H](C)CO)C[C@@H]1C", "inhibition": "-4.12%"}, {"compound": "COc1ccc(S(=O)(=O)N2CCC(C(=O)OCC(=O)c3ccccc3)CC2)cc1[N+](=O)[O-]", "inhibition": "0.58%"}, {"compound": "O=C(CSc1ccccc1)Nc1cccc(S(=O)(=O)N2CCOCC2)c1", "inhibition": "4.18%"}, {"compound": "CCn1c(/C=C/Nc2ccccc2)[n+](CC)c2ccc(C(=O)OCC(F)(F)F)cc21", "inhibition": "-12.7%"}, {"compound": "C/C(CC(C)C)=N\\Oc1nc(C)cc(C)n1", "inhibition": "-3.23%"}, {"compound": "O=C(C[C@H]1C(=O)N(c2ccc(F)c(F)c2)C[C@@H]1Cc1ccccc1)Nc1ccccc1", "inhibition": "9.92%"}, {"compound": "Cc1c(C(=O)c2cccc([N+](=O)[O-])c2)c2ccccn2c1CCC#N", "inhibition": "6.14%"}, {"compound": "CCOc1ccccc1NC(=O)c1cccnc1", "inhibition": "-4.38%"}]}]}
